Test results reported in PubChem BioAssay (NCATS).
Active and inactive are the calls of the source. Calls follow the shape of the full dose curve. Non-standard residues stand in square brackets, D forms with d. Residues, ends and D or L forms follow the SMILES beside them. *: point of attachment. Sta = CC(C)C[C@H](N)[C@@H](O)CC(=O)O; Isovaleryl = CC(C)CC(=O)*

Test: qHTS drug screen for cell cycle checkpoint inhibitors in PARPi-resistant BRCA-mutant ovarian cancer cell lines. (AID 1963452)
Conditions: PEO1/OlaR viability, CellTiter-Glo luminescence, 96 h, stronger effect = lower value
Method in brief: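 PEO1, PEO4 and PEO1/OlaR ovarian cancer cells, 600 per well, exposed 96 h at 37C to a dilution series. Viability read by CellTiter-Glo luminescence, normalized to DMSO and empty wells; activity summarized as Z-AUC.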

[1] = measured here: PEO1 parental Z-AUC

Row | Structure (SMILES) | Z-AUC | Z-AUC [1] | Z-AUC (measured here: PEO4 Z-AUC)
1 | C=C(c1ccc(C(=O)O)cc1)c1cc2c(cc1C)C(C)(C)CCC2(C)C | 1.36 (inactive) | 0.659 | 0.161
2 | CC(C)c1ccc2oc3nc(N)c(C(=O)O)cc3c(=O)c2c1 | -0.387 (inactive) | 0.341 | 0.263
3 | COc1ccccc1N1CCN(CCN(C(=O)C2CCCCC2)c2ccccn2)CC1 | 0.61 (inactive) | 0.37 | 0.876
4 | c1ccc2[nH]c(-c3cscn3)nc2c1 | -1.4 (inactive) | -0.204 | 0.0577
5 | O=C(NC(Cc1cc(=O)[nH]c2ccccc12)C(=O)O)c1ccc(Cl)cc1 (stereo unspecified) | -0.00865 (inactive) | 0.872 | 1.04
6 | CC(C)CC(=O)N[C@H](C(=O)N[C@H](C(=O)N[C@@H](CC(C)C)[C@@H](O)CC(=O)N[C@@H](C)C(=O)N[C@@H](CC(C)C)[C@@H](O)CC(=O)O)C(C)C)C(C)C (Isovaleryl-VV[Sta]A[Sta]-OH) | 0.839 (inactive) | 0.464 | 0.507
7 | CCCCN(CCCC)CCC(O)c1cc2c(Cl)cc(Cl)cc2c2cc(C(F)(F)F)ccc12 (stereo unspecified) | -0.995 (inactive) | -1.16 | -0.882
8 | COC1=C(OC)C(=O)C(CCCCCCCCCCO)=C(C)C1=O | -0.864 (inactive) | -1.14 | -0.303
9 | CCOc1cc(CC(=O)N[C@@H](CC(C)C)c2ccccc2N2CCCCC2)ccc1C(=O)O | 0.686 (inactive) | 0.341 | 0.628
10 | CN1CCC(=C2c3ccccc3CCc3sccc32)CC1 | -0.614 (inactive) | -1.2 | -0.893
11 | O=C(O)CCNC(=O)c1ccc(N=Nc2ccc(O)c(C(=O)O)c2)cc1 | -0.101 (inactive) | 0.264 | 0.361
12 | Cc1ccc(NC(=O)c2ccc(CN3CCN(C)CC3)cc2)cc1Nc1nccc(-c2cccnc2)n1 | -0.776 (inactive) | -0.808 | -0.886
13 | CCOC(=O)C1=C(O)C(=O)N(Cc2ccccc2)C1 | 1.25 (inactive) | 1.01 | 1.38
14 | Oc1ccc(-c2nc(-c3ccc(F)cc3)c(-c3ccncc3)[nH]2)cc1 | 1.12 (inactive) | -0.0618 | 0.0892
15 | NCCCCNCCCN | 0.434 (inactive) | 1.13 | 0.641
16 | CC1Cc2ccccc2N1NC(=O)c1ccc(Cl)c(S(N)(=O)=O)c1 (stereo unspecified) | -0.461 (inactive) | -0.0256 | 0.0474
17 | CCN(CC)CCOc1ccc(Cc2ccccc2)cc1 | 1.12 (inactive) | 0.729 | 0.289
18 | Cc1cc(=O)oc2cc(O)ccc12 | 0.0735 (inactive) | 0.832 | 0.848
19 | CCCCCCCCCCCCCCCCCCCCCCO | 0.761 (inactive) | 0.472 | 0.414

Row | Structure (SMILES) | Z-AUC | Z-AUC [1] | Z-AUC (measured here: PEO4 Z-AUC)
20 | Oc1ccc(OCc2ccccc2)cc1 | 0.481 (inactive) | 0.491 | 0.0323
21 | O=C(O)c1cc(=O)c2c(OCC(O)COc3cccc4oc(C(=O)O)cc(=O)c34)cccc2o1 | 1.18 (inactive) | 1.06 | 1
22 | Cc1ncc([N+](=O)[O-])n1CC(C)O (stereo unspecified) | 0.202 (inactive) | 1.06 | 0.768
23 | Cc1cc(Cl)ccc1OCCCC(=O)NO | 0.502 (inactive) | 0.403 | 0.182
24 | O=C(CCc1ccc(O)cc1)c1c(O)cc(O)cc1O | -0.868 (inactive) | -0.361 | -0.52
25 | CCN(CCO)CCCC(C)Nc1ccnc2cc(Cl)ccc12 (stereo unspecified) | 1.8 (inactive) | 1.41 | 1.84
26 | CCC(C)(Oc1ccc(C2(c3ccc(OC(C)(CC)C(=O)O)cc3)CCCCC2)cc1)C(=O)O (stereo unspecified) | 0.486 (inactive) | 0.92 | 0.795
27 | Nc1nc(OCc2ccccc2)c2[nH]cnc2n1 | 0.131 (inactive) | 0.393 | 0.209
28 | CN1C(C(=O)Nc2ccccn2)=C(O)c2sccc2S1(=O)=O | 1.5 (inactive) | 1.16 | 1.02
29 | Cc1c(C(=O)NN2CCCCC2)nn(-c2ccc(Cl)cc2Cl)c1-c1ccc(Cl)cc1 | -1.52 (inactive) | -0.747 | -0.695
30 | NNc1nncc2ccccc12 | 0.571 (inactive) | 0.709 | 0.892
31 | Nc1ccn([C@@H]2O[C@H](CO)[C@@H](O)C2O)c(=O)n1 (stereo partly specified) | -1.18 (inactive) | -1.27 | -0.431
32 | CC(C)Oc1ccc2c(=O)c(-c3ccccc3)coc2c1 | 0.208 (inactive) | -0.757 | -0.189
33 | CCOC(=O)C(C)Oc1cccc2c(=O)n(CC(=O)Nc3ccc4c(c3)OCCO4)ccc12 (stereo unspecified) | 0.881 (inactive) | 0.435 | 0.282
34 | CC(C)(S)[C@@H](N)C(=O)O | 0.193 (inactive) | 0.891 | 1.3
35 | NC(=NCc1ccccc1)NC(=O)c1nc(Cl)c(N)nc1N | -0.929 (inactive) | -0.393 | -0.0693
36 | S=c1nc[nH]c2nc[nH]c12 | -0.8 (inactive) | -0.506 | -0.594
37 | Nc1nc(Cl)nc2c1ncn2[C@H]1C[C@H](O)[C@@H](CO)O1 | -0.756 (inactive) | -0.859 | -0.649
